Counter-ions that a name gives are not always drawn. ± gives the standard deviation of the averaged measurements. Whole data set: some 3,100 compounds, median “mean cytoplasmic OPP incorporation (global translation) relative to DMSO” near 100, cut for the lowest 2% near 56. The sample holds the lowest values, similar compounds and a random draw of the others, so the mix is not that of the screen.
What follows are molecules tested on U2OS (assay: mean cytoplasmic OPP incorporation (global translation) relative to DMSO (% of DMSO); higher = more protein synthesis). Conditions: 10 µM; 24 h.
Method: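 Primary image-based screen in U2OS cells: compounds at 10 uM for 24 h, then a 1 h o-propargyl-puromycin (OPP) pulse, click labelling, and high-throughput microscopy. Mean cytoplasmic OPP intensity and nuclei count were normalised to DMSO wells within each plate (DMSO = 100) and averaged over triplicate plates.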

Compared with CSCCC(C=O)NC(=O)C(CC(C)C)NC(=O)[C@H](CC(C)C)NC(C)=O (stereo partly drawn) [Calpain Inhibitor II (ALLM)], CCC(C)[C@H](NS(=O)(=O)c1cccc2ccccc12)C(=O)N[C@H](C=O)Cc1c[nH]c2ccccc12 (stereo partly drawn) is lower in “mean cytoplasmic OPP incorporation” value: 109 for the first, 102 for the second.

Going from COC1CCC(C(=O)c2ccc3nc4c(cc3c2)CCCO4)CC1 (stereo not drawn) to CCC(=O)NC1CCc2cccc(OC)c2C1 (stereo not drawn), the “mean cytoplasmic OPP incorporation” value rises from 98.8 to 101.

Compared with C=CC(=O)N1CCC[C@@H](n2nc(-c3ccc(Oc4ccccc4)cc3)c3c(N)ncnc32)C1, Nc1ncnc2c1c(-c1cnc3[nH]ccc3c1)nn2C1CCCC1 is lower in “mean cytoplasmic OPP incorporation” value: 105 ± 2.3 for the first, 44.2 for the second.

Going from N#CC[C@H](C1CCCC1)n1cc(-c2ncnc3[nH]ccc23)cn1 to O=c1nc2ccccc2c2n1CC(CN1CCN(c3ccccc3)CC1)N2 (stereo not drawn), the “mean cytoplasmic OPP incorporation” value rises from 83.53 ± 0.64 to 101.

Compared with COc1cccc(/C=N/N=C/c2cccc(OC)c2)c1, O=c1[nH]c2cc(Cl)ccc2c(O)c1-c1cccc(Oc2ccccc2)c1 is higher in “mean cytoplasmic OPP incorporation” value: 99.7 for the first, 103 for the second.

Compared with CC1=C(/C=C/C(C)=C/C=C/C(C)=C\CO)C(C)(C)CCC1 [13-cis-Retinol], CCOC(=O)C=Cc1ccc(O)c(OC)c1 [Ferulic acid ethylester] is higher in “mean cytoplasmic OPP incorporation” value: 90.9 for the first, 103 for the second.

First: O=C(O)Cc1nn(Cc2ccc(Br)cc2F)c(=O)c2ccccc12 [Statil]
Second: O=C(Cc1ccccc1)Nc1nc2ccc(Cl)cc2c2nc(-c3ccco3)nn12
The “mean cytoplasmic OPP incorporation” value of the first is lower: 98.2 for the first, 104 for the second.

Compared with Cc1ccc(NC(=O)c2ccc(CN3CCN(C)CC3)cc2)cc1Nc1nccc(-c2cccnc2)n1 [Imatinib Mesylate], Nc1ccccc1NC(=O)c1ccc(CNc2nccc(-c3cccnc3)n2)cc1 [Mocetinostat (MGCD0103)] is lower in “mean cytoplasmic OPP incorporation” value: 130 for the first, 35.5 for the second.

Compared with COc1ccc(C(=O)NCc2cccnc2)cc1C(=O)NCc1cccnc1 [Picotamide monohydrate], Nc1ccccc1NC(=O)c1ccc(CNC(=O)OCc2cccnc2)cc1 [Entinostat (MS-275, SNDX-275)] is lower in “mean cytoplasmic OPP incorporation” value: 98.8 for the first, 23.5 for the second.

First: Cc1cc(NC(=O)c2cccc(NC(=O)/C=C/CN(C)C)c2)ccc1Nc1nccc(-c2cccnc2)n1
Second: Cc1ccc(NC(=O)c2ccc(CN3CCN(C)CC3)cc2)cc1Nc1nccc(-c2cccnc2)n1 [Imatinib]
The “mean cytoplasmic OPP incorporation” value of the first is lower: 96.1 for the first, 120 for the second.

Compared with Cc1ccc(NC(=O)c2ccc(CN3CCN(C)CC3)cc2)cc1Nc1nccc(-c2cccnc2)n1 [Imatinib mesylate], O=S1(=O)c2cccc3cccc(c23)N1CCCN1CCN(c2ccc(F)cc2)CC1 [Fananserin] is lower in “mean cytoplasmic OPP incorporation” value: 121 ± 11 for the first, 103 for the second.

First: CC(=O)Nc1ccc(C(=O)Nc2ccccc2N)cc1
Second: Cc1ccc(NC(=O)c2ccc(CN3CCN(C)CC3)cc2)cc1Nc1nccc(-c2cccnc2)n1 [Imatinib (STI571)]
The “mean cytoplasmic OPP incorporation” value of the first is lower: 57.3 ± 33 for the first, 124 for the second.

Going from O=C(O)c1ccccc1Nc1cccc2c1C(=O)c1cccc(Nc3ccccc3C(=O)O)c1C2=O to CC1(C)OC2=C(C(=O)c3ccccc3C2=O)[C@H](NCc2ccccc2)[C@@H]1O, the “mean cytoplasmic OPP incorporation” value falls from 113 to 38.9.

Going from CC(C)CC(NC(=O)OCC1c2ccccc2-c2ccccc21)C(=O)O (stereo not drawn) to CC(C)NCC(O)COc1ccccc1-n1cccc1 (stereo not drawn) [Isamoltane hemifumarate], the “mean cytoplasmic OPP incorporation” value falls from 109 to 94.6.

Compared with Brc1ccc(C2CN3CCSC3=N2)cc1 [L-p-Bromotetramisole oxalate], CC1(C)Oc2ccc(C#N)cc2[C@H](N2CCCC2=O)[C@H]1O [Cromakalim] is higher in “mean cytoplasmic OPP incorporation” value: 94.5 for the first, 98.1 for the second.

Compared with COCC[n+]1c2c(n(Cc3cnccn3)c1C)C(=O)c1ccccc1C2=O, O=C1NC(=O)c2c1c(-c1ccccc1)cc1[nH]c3ccc(O)cc3c21 is higher in “mean cytoplasmic OPP incorporation” value: 35 for the first, 51.8 for the second.

Going from Nc1c(O)cc(O)cc1C=Cc1ccc(O)cc1 [Aminoresveratrol sulfate] to CCCOC(=O)c1cc(O)c(O)c(O)c1 [N-Propyl gallate], the “mean cytoplasmic OPP incorporation” value rises from 100 to 123.

Compared with CS(=O)(=O)N1CCN(Cc2cc3nc(-c4cccc5[nH]ncc45)nc(N4CCOCC4)c3s2)CC1 [Pictilisib (GDC-0941)], Cc1c(CN2CCN(C(=O)[C@H](C)O)CC2)sc2c(N3CCOCC3)nc(-c3cnc(N)nc3)nc12 [Apitolisib (GDC-0980, RG7422)] is lower in “mean cytoplasmic OPP incorporation” value: 73.8 for the first, 50.7 for the second.

First: COc1ccc(-c2nc(N3CCOCC3)c3sc(CN(C)c4ncc(C(=O)NO)cn4)cc3n2)cn1
Second: COc1ccc2cc3[n+](cc2c1OC)CCc1cc2c(cc1-3)OCO2 [Berberine HCl]
The “mean cytoplasmic OPP incorporation” value of the first is lower: 86.6 for the first, 106 for the second.

Compared with Cc1cc(Cc2cc(C)cc(C(C)(C)C)c2O)c(O)c(C(C)(C)C)c1, CCN(CC)CCCC(C)Nc1c2ccc(Cl)cc2nc2ccc(OC)cc12 (stereo not drawn) [Quinacrine dihydrochloride dihydrate] is lower in “mean cytoplasmic OPP incorporation” value: 103 for the first, 29.5 for the second.

Compared with Cc1cc(C(=O)NNCc2ccccc2)no1 [Isocarboxazid], CC1(C)S[C@@H]2[C@H](NC(=O)Cc3ccccc3)C(=O)N2[C@H]1C(=O)O [Benzathine benzylpenicillin] is lower in “mean cytoplasmic OPP incorporation” value: 106 for the first, 104 for the second.

Going from CC1(C)S[C@@H]2[C@H](NC(=O)Cc3ccccc3)C(=O)N2[C@H]1C(=O)O [Benzylpenicillin sodium] to FC(F)(F)c1cc(COC2CCCNC2c2ccccc2)cc(C(F)(F)F)c1 [L-733,060 hydrochloride], the “mean cytoplasmic OPP incorporation” value rises from 80.8 to 108.

Going from CC(C)Oc1ccc(-c2c[nH]cc2CN(C)CCN)cc1 to CCN(CC)CCCC(C)Nc1ccnc2cc(Cl)ccc12 (stereo not drawn) [Chloroquine diphosphate], the “mean cytoplasmic OPP incorporation” value rises from 100 to 105.

Compared with CC(CCCCC(=O)Nc1ccc(C(F)(F)F)cc1)NCCc1cnc[nH]1 (stereo not drawn) [HTMT dimaleate], CCN(CCO)CCCC(C)Nc1ccnc2cc(Cl)ccc12 (stereo not drawn) [Hydroxychloroquine sulfate] is higher in “mean cytoplasmic OPP incorporation” value: 100 for the first, 102 for the second.

Compared with C[n+]1cc2c3c(ccc2c2ccc4cc5c(cc4c21)OCO5)OCO3 [Sanguinarine chloride], CS(=O)(=O)CCNCc1nc(-c2ccc3ncnc(Nc4ccc(OCc5cccc(F)c5)c(Cl)c4)c3c2)cs1 is higher in “mean cytoplasmic OPP incorporation” value: 42.4 for the first, 102 for the second.

First: N#Cc1cc2c(OCC(O)CN3CCN(C(c4ccccc4)c4ccccc4)CC3)cccc2[nH]1 (stereo not drawn)
Second: CCN(CCO)CCCC(C)Nc1ccnc2cc(Cl)ccc12 (stereo not drawn) [Hydroxychloroquine]
The “mean cytoplasmic OPP incorporation” value of the first is higher: 107 for the first, 93 for the second.

For CCN(CC)CCCC(C)Nc1ccnc2cc(Cl)ccc12 (stereo not drawn) [Chloroquine], the “mean cytoplasmic OPP incorporation” value was 107.
